Where “and” joins values, the source holds several entries; their conditions need not be identical. Identical values can stand only once. Among all 300,000 compounds or so, about 2,500 (0.83%) were called active. The list comes from a sample in which actives are over-represented; it also holds similar structures and randomly drawn compounds. Unmarked numbers belong to inactive results. Rule as the data show it: active = inhibition above about 60%; inconclusive = no clear call, values can overlap the other calls; inactive = below that.
Assay: MLPCN primary screen, SNCA 5' untranslated region (AID 1813);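 also: H4 neuroglioblastoma cells stably carrying SNCA 5'UTR luciferase fusion; 0% = DMSO wells and 100% = positive control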
Conditions: alpha-synuclein 5'UTR reporter, inhibitor activity; active compounds read high; tested at 7.5 µM

Row | Structure (SMILES) | inhibition
1 | COc1ccc(CN2[C@@H](CC(=O)O)c3cc(F)ccc3S2(=O)=O)cc1 | -3.17%
2 | CC(C)(C)NC(=O)NC(=O)CN1CCC(Cc2ccccc2)CC1 | 17.3%
3 | CC(C)(C)C(=O)Nc1ccc(-c2cn3cccnc3n2)cc1 | -130%
4 | Cc1ccc2c(c1)NCC(C(=O)NC1CCC(C)CC1)O2 (stereo not given) | -67.9%
5 | Cc1ccc(NC(=O)OCc2cncs2)cc1 | -112%
6 | CC(Sc1nnc(COc2ccccc2)n1-c1ccccc1)C(=O)O (stereo not given) | -1.97%
7 | NC(=O)COC(=O)c1ccc2c(c1)C(=O)N(Cc1ccco1)C2=O | -5.55%
8 | COC(=O)c1sccc1NC(=O)COc1ccc(Cl)cc1 | -35.3%
9 | CCOC(=O)c1cnc(-n2nc(C)cc2C)nc1Nc1cccc(C(C)=O)c1 | 17.6%
10 | CCOC(=O)C1=C(C)Nc2nc3ccccc3n2C1c1cccs1 (stereo not given) | 31.1%
11 | Cc1csc(NC(=O)c2ccc(C)s2)n1 | -174%
12 | Oc1ccc(N=Nc2nccs2)c(O)c1 | 24.3%
13 | COC(=O)COc1cccc2c(=O)n(CC(=O)NCc3ccccc3)ccc12 | -24.3%
14 | Cc1ccsc1C(=O)OCC(=O)c1cc(C)n(CC2CCCO2)c1C (stereo not given) | 79.6% (active)
15 | Cc1ccc2nc(SC(C)C(=O)NCc3ccco3)[nH]c2c1 (stereo not given) | 30%
16 | CCCNC(=O)N1CCN(C(=O)NCCC)CC1 | 8.45%
17 | Cc1cc(OCc2ccc(C(=O)Nc3ccc(C(=O)O)cc3)o2)ccc1Cl | 32.2%
18 | CCn1c(-c2cccnc2Cl)nc2cc(C)c(C)cc21 | 24.4%
19 | Oc1ccc(Br)cc1/C=N/Nc1ccccn1 | 66.4% (active)
20 | OCCCNc1nc(-c2ccccc2)c2cc(Cl)ccc2n1 | 30.4%
21 | CC(C)CN(C(=O)c1ccc2c(c1)OCO2)C1CCS(=O)(=O)C1 (stereo not given) | -8.68%
22 | CCNC(=S)N1CCC(c2nc3cc(C)c(C)cc3[nH]2)CC1 | -15.5%
23 | c1c2c(cc3sc(N4CCCCC4)nc13)OCCO2 | 107% (active)
24 | Cc1onc(-c2ccccc2Cl)c1C(=O)N(Cc1ccc(N(C)C)cc1)C(C)C | 73.1% (active)

Row | Structure (SMILES) | inhibition
25 | CSc1nnc(NC(=O)c2nc(S(=O)(=O)Cc3ccc(C)cc3)ncc2Cl)s1 | -15.6%
26 | CN1c2ccc(C=O)c3c(C=O)ccc(c23)N(C)C1(C)C | 67% (active)
27 | CCCCCN(C(=O)NC(=O)Nc1cccc(C)c1C)S(C)(=O)=O | -23.1%
28 | O=C(CN1CCN(c2ncccn2)CC1)Nc1ccccc1C(F)(F)F | -6.88%
29 | COc1ccc(-c2nc(-c3ccccc3)no2)c(OC)c1 | 68.9% (active)
30 | COc1ccc(NC(=O)CN(C)C(=O)Cc2coc3cc(C)c(C)cc23)cc1 | 6.29%
31 | CSCc1nnc(NC(=O)c2ccc(S(=O)(=O)N3CCCCC3C)cc2)o1 (stereo not given) | 14.5%
32 | COc1ccccc1C1C2=C(COC2=O)Nc2cc3c(cc21)OCO3 (stereo not given) | 98.1% (active)
33 | COc1cccc(/C=C2\C=C(c3ccc(C)cc3)OC2=O)c1OC(C)=O | -65.8%
34 | Nc1nonc1-c1nc2ccccc2n1Cc1ccc(F)cc1 | 49%
35 | N#Cc1cnn2cc(CCN3CCOCC3)c(-c3ccc(F)cc3)nc12 | 17%
36 | Cc1ccc(NC(=O)Cn2nnc(C(=O)NCc3ccco3)c2N)c(C)c1 | -2.22%
37 | CCCCOc1ccc(C(=O)NN2CCN(C)CC2)cc1 | 1.5%
38 | Cc1cccc(-c2nc(Nc3ccc(O)cc3)c3ccccc3n2)c1 | 2.9%
39 | CNC[C@H](CC1CCCCC1)NC[C@H](NCCC1CCCC1)[C@H](C)O | -34.1%
40 | COc1ccc(NC(=O)CSc2ccc(-c3ccco3)nn2)c(OC)c1 | 7.22%
41 | Cc1ccc(S(=O)(=O)N/N=C(\c2ccccc2)C2CC2)cc1 | -11.6%
42 | COc1cc2ccccc2cc1C(=O)Nc1nc(C)c(C(C)=O)s1 | -106%
43 | COc1ccc(NC(=O)c2cccc3c2C(=O)N(CC2CCCO2)C3)cc1OC (stereo not given) | 32.1%
44 | CCOC(=O)C1C(=O)NCC1c1ccccc1 (stereo not given) | -12.2%
45 | CCOc1cccc(OCCCOc2cccc3cccnc23)c1 | 5.95%
46 | Cc1nn(C)c(C)c1CN(C(=O)CCc1nnc(Cc2c[nH]c3ccccc23)o1)C(C)C | 13.9%
47 | COc1ccc(CC(=O)N/N=C(\C)c2ccccn2)cc1 | 77.7% (active)
48 | Cc1cc(C(=O)Cn2cnc3cc([N+](=O)[O-])ccc3c2=O)c(C)n1CC1CCCO1 (stereo not given) | -21.1%

Row | Structure (SMILES) | inhibition
49 | CN(CC(=O)O)S(=O)(=O)c1ccc2oc3ccccc3c2c1 | -11.7%
50 | COc1cc(OC)cc(C(=O)NC2CCN(C(=O)N3c4ccccc4Sc4ccccc43)CC2)c1 | 47.3%
51 | Oc1ccc2ccccc2c1N=Nc1nccs1 | 87.4% (active)
52 | O=C(CCCO)N/N=C/c1cc(Br)ccc1O | -18.4%
53 | Cc1c(C(=O)N2CCCc3ccccc32)oc2ccccc12 | -96.2%
54 | Cc1cccc(OCC(=O)NCCCNC(=O)c2ccccn2)c1 | 8.27%
55 | Brc1ccc2nc(N3CCCC3)sc2c1 | -105%
56 | CCCCN(C)CCC(=O)Nc1ccc(Cl)cc1 | -18.3%
57 | COCCNc1nc(N)c([N+](=O)[O-])c(N2CCCCCC2)n1 | 17.3%
58 | CSc1cc(C)n(-c2ccccc2C)c(=S)c1C(C)=O | -18%
59 | Cc1cccc(N2CCN(S(=O)(=O)c3ccc4[nH]c(=O)c(=O)[nH]c4c3)CC2C)c1 (stereo not given) | 3.92%
60 | CCOC(=O)c1c(NC(=O)c2ccc(S(=O)(=O)N(C)CC3CCCO3)cc2)sc2c1CC(C)(C)NC2(C)C (stereo not given) | 0.581%
61 | CCOc1ccc2c(c1)c(=O)c(S(=O)(=O)c1ccc(C)cc1)cn2CC | 13%
62 | O=c1oc2ccccc2cc1-c1cn(-c2ccccc2)c(=S)[nH]1 | 119% (active)
63 | CC(=O)Nc1nonc1-c1nc2ccccc2n1Cc1ccccn1 | 19%
64 | O=C(Cn1c[n+](CC(=O)c2ccc([N+](=O)[O-])cc2)cn1)c1ccc([N+](=O)[O-])cc1 | 1.61% and -7.59%
65 | CC1(C)OC(=O)N2CCc3ccccc3C21C (stereo not given) | -10.7%
66 | C=CCn1c(C)cc(C(=O)CN2C(=O)c3ccccc3C2=O)c1C | 47.1%
67 | CC(C)C[C@H](CO)Nc1nc(N(C)c2cccc(Cl)c2)c2ncn(C(C)C)c2n1 | 24.9%
68 | Cc1oc2c(F)c(F)c(F)c(F)c2c1S(=O)(=O)Nc1cccc(C(F)(F)F)c1 | 17.3%
69 | CC(=O)c1c(C)[nH]c(C(=O)COC(=O)c2cccc(S(=O)(=O)N(C)c3ccccc3)c2)c1C | -1.07%
70 | Cc1cc(C(F)F)nn1CC(=O)NC1CCCCCC1 | -7.74%
71 | O=C(O)C1CCCCC1C(=O)N1CCN(S(=O)(=O)c2ccc(F)cc2)CC1 (stereo not given) | -5.32%
72 | CC[n+]1cc(C)ccc1/C=C/c1ccc(N(C)C)cc1 | 90.6% (active)

Row | Structure (SMILES) | inhibition
73 | O=C(CN1C(=O)C2C3C=CC(C3)C2C1=O)Nc1nc(-c2ccccn2)cs1 (stereo not given) | 82.4% (active)
74 | C(=N\Nc1ccc2ccccc2n1)/c1ccc2c(c1)OCO2 | 88.2% (active)
75 | CN(C)c1ccc(C(CNC(=O)c2ccc(F)cc2)c2c[nH]c3ccccc23)cc1 (stereo not given) | 4.86%
76 | Cc1cccc(-[n+]2c(-c3cccc(Br)c3)[nH]c3nc4ccccc4nc32)c1 | 73.9% (active)
77 | CSc1nnc2ccc(-c3ccc(C)cc3)nn12 | 16.4%
78 | CCCc1cc(=O)[nH]c(SCC(=O)c2c(N)n(CC(C)C)c(=O)n(C)c2=O)n1 | 88.3% (active)
79 | CC1(c2ccc(Cl)cc2)NC(=O)N(CC(=O)c2ccc3c(c2)OCO3)C1=O (stereo not given) | -7.93%
80 | COc1cccc(/C=C/c2ccc3ccccc3n2)c1OC(C)=O | 83.1% (active)
81 | C/C(=N\NC(=O)Cc1ccc(Br)cc1)c1cccnc1 | 30.5%
82 | Nc1nonc1-n1nnc(C(=O)N/N=C/c2ccccc2O)c1CN1CCCC1 | 14.3%
83 | CCNS(=O)(=O)c1ccc(NC(=O)c2cncc(Br)c2)cc1 | 8.56%
84 | CCOc1cc(N2CCOCC2)c(OCC)cc1NC(=O)c1cc(C)nc2ccccc12 | 7.38%
85 | COc1ccc(-c2oc3ncn(Cc4ccco4)c(=N)c3c2-c2ccc(OC)cc2)cc1 | 36%
86 | C=CCNC(=S)NNc1ncnc2sc3c(c12)CC(C)(C)OC3 | 5.75%
87 | O=C(NCc1cccnc1)C12CC3CC(CC(C3)C1)C2 | 16.2%
88 | Cc1ccc(S(=O)(=O)CCC(=O)Nc2nnc(CC(C)C)s2)cc1 | -17%
89 | CC(C)C(=O)N1CCN(c2nc(-c3ccccc3)c3c(c2C#N)CC(C)(C)OC3)CC1 | -10.5%
90 | C=CCn1c(CCNC(=O)c2ccccc2F)nnc1SCC(=O)Nc1ccc(OC)cc1 | -21.5%
91 | Nc1nonc1-n1nnc(C(=O)N/N=C/c2cc(Br)ccc2O)c1CSC1=NCCS1 | 94.1% (active)
92 | COc1cc(SC)ccc1C(=O)Nc1nc(C)cs1 | 96.2% (active)
93 | COc1cc2c(cc1OC)C(C)N(S(=O)(=O)c1cnc(Cl)c(Cl)c1)CC2 (stereo not given) | 36.4%
94 | O=C(NC1CCCC1)C(c1ccc(N2CCOCC2)cc1)N(C(=O)c1ccco1)c1ccccc1F (stereo not given) | -5.34%
95 | COc1ccccc1OC(C)C(=O)Nc1ccc(S(=O)(=O)Nc2nccs2)cc1 (stereo not given) | 8.93%
